Eight molecules from PubChem BioAssay (NCI) can be followed below.

Each structure is given as a SMILES string. The panel holds about 79,000 compounds, 15% with a hit somewhere; the sample as a whole holds those more often. A number with no mark means an inactive call. Activity calls are given as the source filed them. No stated cut-off is given here; in the data, active means growth inhibition above about 70%; inactive means the rest.

The experiment can be described thus: NCI Yeast Anticancer Drug Screen. Data for the sgs1 strain (AID 173).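 Further: 0% = growth of vehicle-only control cultures.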 The settings on record: S. cerevisiae sgs1 mutant, stronger effect = higher value. As for the experimental part: Growth inhibition of yeast strains with defined genetic alterations is measured as a screen for potential anti-cancer activity. Selected strains with alterations in DNA damage repair or cell cycle control were exposed to compounds and growth inhibition was measured relative to vehicle treated controls. The strain used in this assay is sgs1

Regarding `CCCCC(CC)C(=O)Oc1ccc(C(=O)c2ccccc2)c(O)c1` (stereo not given), the growth inhibition is, setting by setting: (at 1.2 µM) 10%; (at 3.7 µM) 9%; (at 11.0 µM) 20%; (at 33.0 µM) 63%; (at 100.0 µM) 97% (active).
The matching figures for `Cc1cccc(/C=N\NC(=S)N2CCCCC2)n1`: 2%, 93% (active), 98% (active), 99% (active) and 98% (active).
Consider `Cc1ccc(N=Nc2ccc(O)c(C)c2)cc1`, for which the growth inhibition is 28% (at 1.2 µM); 26% (at 3.7 µM); 90% (active) (at 11.0 µM); 98% (active) (at 33.0 µM); 85% (active) (at 100.0 µM).
The matching figures for `C/C(=N\NC(=S)NC1CCCC1)c1ccccn1`: 0%, 79% (active), 99% (active), 99% (active) and 99% (active).
For `CC(=O)[C@]1(O)Cc2c(O)c3c(c(O)c2[C@@H](OC2CC(N)C(O)C(C)O2)C1)C(=O)c1c(OCc2ccccc2)cccc1C3=O` (stereo not given in full) the same measures were 8%, 4%, 22%, 19% and 53%.
On to `COc1cc(N(C)C)ccc1/C=C\c1ccnc2ccccc12`, for which the growth inhibition by setting is: (at 1.2 µM) -4%; (at 3.7 µM) -5%; (at 11.0 µM) 10%; (at 33.0 µM) 36%; (at 100.0 µM) 45%.
For `CN(C)c1ccc(N=Nc2ccccn2)cc1` the same measures were -6%, 5%, 25%, 88% (active) and 94% (active).
With `COc1ccc2oc(-c3ccc(Cl)cc3)c(N3CCN(C)CC3)c2c1`, the growth inhibition (at 1.2 µM) was -1%; the growth inhibition (at 3.7 µM) is 0%; the growth inhibition (at 11.0 µM) is 96% (active); the growth inhibition (at 33.0 µM) was 99% (active); the growth inhibition (at 100.0 µM) is 99% (active).
